Assay [1] has as its target Acetylcholinesterase (Homo sapiens) (UniProt P22303). Briefly: Acetylcholinesterase (AChE) small molecule antagonists: colormetric cell-based qHTS assay (AID 1347395). Also: nearly all actives have a fitted effect of over 30% in size. Also: potency is read from the fitted curve at half-maximal effect. The method in brief: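 SH-SY5Y cells, plated overnight at 37 C, were exposed to compounds for 30 min at 37 C and 5% CO2. Acetylthiocholine plus DTNB was then added, and thiocholine from endogenous AChE was quantified colorimetrically after 90 min at 37 C.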
(Quantitative high-throughput screening tests each substance at several concentrations.)

Assay [2] shares this target. Briefly: Acetylcholinesterase (AChE) small molecule antagonists: enzyme-based qHTS assay (AID 1347397). Also: nearly all actives have a fitted effect of over 55% in size. Also: potency is read from the fitted curve at half-maximal effect. Particulars: Potency: AChE enzyme activity inhibition; outcome: AChE enzyme activity inhibition. A digest of the protocol:
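Tox21 library chemicals are tested in qHTS format against recombinant human AChE. The enzyme, dispensed at 50 mU/mL, sits with compound for 30 min at room temperature. A DTNB–acetylthiocholine cocktail follows, and colour is read after 10 min.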

The target is the same in assay [3]. In words: Acetylcholinesterase (AChE) small molecule antagonists: fluorescence cell-based qHTS assay (AID 1347398). Also: nearly all actives have a fitted effect of over 50% in size. Also: potency is read from the fitted curve at half-maximal effect. The note with it: Potency: AChE activity; outcome: AChE activity. A digest of the protocol: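 Cellular AChE inhibition: SH-SY5Y cells treated with test chemical for 30 min at 37 C, then acetylthiocholine hydrolysis followed over 40 min at room temperature via thiocholine-reactive Thiolite Green fluorescence (490/520 nm).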

Assay [4] has the same target. Briefly: Acetylcholinesterase (AChE) small molecule antagonists: enzyme-based qHTS assay with human liver microsomes (AID 1347399). Also: nearly all actives have a fitted effect of over 60% in size. The note with it: Potency: qHTS inhibition; outcome: qHTS inhibition. The method in brief: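 Recombinant human AChE (50 mU/mL in the enzyme mix) and human liver microsomes (0.25 mg/mL final) were preincubated with compound and NADPH (0.25 mg/mL final) for 30 min at 37 C. Acetylthiocholine/DTNB was then added; thiocholine was read colorimetrically after 10 min at room temperature.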

Structures are written as SMILES. Results filed as inconclusive are left out. The source made the active and inactive calls. Calls follow the shape of the full dose curve.

From PubChem BioAssay (Tox21) come the findings set out here.

Acetylcholinesterase (Homo sapiens), sequence (P22303 whole entry, looked up): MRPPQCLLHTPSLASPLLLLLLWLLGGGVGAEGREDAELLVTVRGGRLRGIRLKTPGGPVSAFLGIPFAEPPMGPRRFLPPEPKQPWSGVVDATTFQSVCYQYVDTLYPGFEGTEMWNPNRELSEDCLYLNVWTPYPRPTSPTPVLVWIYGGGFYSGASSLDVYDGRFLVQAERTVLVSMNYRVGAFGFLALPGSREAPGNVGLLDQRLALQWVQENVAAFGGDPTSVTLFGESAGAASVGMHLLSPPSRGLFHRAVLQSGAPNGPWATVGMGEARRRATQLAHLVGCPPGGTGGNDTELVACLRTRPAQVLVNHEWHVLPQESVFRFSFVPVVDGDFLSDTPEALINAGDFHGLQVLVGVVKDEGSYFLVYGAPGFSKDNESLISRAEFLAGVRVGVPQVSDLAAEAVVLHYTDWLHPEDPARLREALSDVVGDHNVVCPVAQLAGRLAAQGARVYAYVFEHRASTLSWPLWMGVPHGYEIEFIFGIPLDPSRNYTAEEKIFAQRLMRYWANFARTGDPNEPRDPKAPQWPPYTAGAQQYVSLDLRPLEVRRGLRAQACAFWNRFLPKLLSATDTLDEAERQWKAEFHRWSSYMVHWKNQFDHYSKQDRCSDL

In the case of `CCOC(=O)c1ccccc1OC`, the Potency result in assay [1], in assay [2], in assay [3] and in assay [4] was “inactive” each time.

Regarding `O=C1OC(CN2CCOCC2)CN1/N=C/c1ccc([N+](=O)[O-])o1` (centres undefined), the Potency entry in assay [1], in assay [2], in assay [3] and in assay [4] was “inactive” each time.

Turning to `CC(C(=O)O)c1ccc2c(c1)[nH]c1ccc(Cl)cc12` (centres undefined), the Potency result in assay [1], in assay [2], in assay [3] and in assay [4] was “inactive” each time.

As for `COC(=O)C1=C(C)NC(C)=C(C(=O)O[C@@H]2CCCN(Cc3ccccc3)C2)[C@@H]1c1cccc([N+](=O)[O-])c1`, the Potency result in assay [1], in assay [2], in assay [3] and in assay [4] was “inactive” in each case.

With `O=C(O)c1cccc(C(=O)O)c1C(=O)O`, the Potency entry in assay [1], in assay [2], in assay [3] and in assay [4] was “inactive” each time.

As to `N#CCN(CC#N)CCN(CC#N)CC#N`, the Potency result in assay [1], in assay [2], in assay [3] and in assay [4] was “inactive” throughout.

In the case of `COc1ccc(C2C(=O)c3ccccc3C2=O)cc1`, the Potency entry in assay [1], in assay [2], in assay [3] and in assay [4] was “inactive” each time.

`Nc1ccn([C@@H]2O[C@H](CO)[C@@H](O)C2(F)F)c(=O)n1`: the Potency result in assay [1], in assay [2], in assay [3] and in assay [4] was “inactive” in each case.

On to `CCCCCCCOC(=O)c1ccccc1C(=O)OCCCCCCC`, for which the Potency entry in assay [1], in assay [2], in assay [3] and in assay [4] was “inactive” each time.

For `O=C(Nc1ccc([N+](=O)[O-])cc1)Nc1ccc([N+](=O)[O-])cc1`, the Potency entry in assay [1], in assay [2], in assay [3] and in assay [4] was “inactive” throughout.

Consider `Cc1ccnc2ccccc12`, for which the Potency entry in assay [1], in assay [2], in assay [3] and in assay [4] was “inactive” in each case.

On to `O=C(O)COCC(=O)O`, for which the Potency entry in assay [1], in assay [2], in assay [3] and in assay [4] was “inactive” each time.

As for `Nc1nc(Cl)nc2c1ncn2[C@@H]1O[C@H](CO)[C@@H](O)[C@@H]1F`, the Potency entry in assay [1], in assay [2], in assay [3] and in assay [4] was “inactive” each time.

`Cc1cccc(Cl)c1`: the Potency result in assay [1], in assay [2], in assay [3] and in assay [4] was “inactive” in each case.

Consider `Nc1ccc(NCCO)c([N+](=O)[O-])c1`, for which the Potency in assay [1] was 35.6 µM (active); in assay [2], 71 µM (active); in assay [3], 35.6 µM (active). Besides, the Potency entry in assay [4] is “inactive”.

As to `Cc1cccc(CN2CCN(C(c3ccccc3)c3ccc(Cl)cc3)CC2)c1` (centres undefined), the Potency entry in assay [1], in assay [2], in assay [3] and in assay [4] was “inactive” each time.

Turning to `Cc1ccc(N(CC2=NCCN2)c2cccc(O)c2)cc1`, the Potency result in assay [1], in assay [2], in assay [3] and in assay [4] was “inactive” in each case.

For `C=CCN(CC=C)CC=C`, the Potency result in assay [1], in assay [2], in assay [3] and in assay [4] was “inactive” each time.

Take `CC/C=C\CCOC(=O)C(C)C`: the Potency entry in assay [1], in assay [2], in assay [3] and in assay [4] was “inactive” in each case.

Consider `CC(C)CCCC(C)(C)O`, for which the Potency result in assay [1], in assay [2], in assay [3] and in assay [4] was “inactive” throughout.

Turning to `Cc1ccc(Cl)c(OCC(O)CNC(C)(C)C)c1` (centres undefined), the Potency result in assay [1], in assay [2], in assay [3] and in assay [4] was “inactive” each time.

Regarding `C[C@@H]1C[C@H]2[C@@H]3CCC4=CC(=O)C=C[C@]4(C)[C@@]3(F)[C@@H](O)C[C@]2(C)[C@@]1(O)C(=O)CO`, the Potency entry in assay [1], in assay [2], in assay [3] and in assay [4] was “inactive” in each case.

Regarding `CC(=O)OC(C)(C)Cc1ccccc1`, the Potency result in assay [1], in assay [2], in assay [3] and in assay [4] was “inactive” in each case.

With `CCCCCCCCc1ccc(S(=O)(=O)O)cc1`, the Potency entry in assay [1], in assay [2], in assay [3] and in assay [4] was “inactive” throughout.

Turning to `CC(=O)NC(Cc1ccccc1)C(=O)O` (centres undefined), the Potency entry in assay [1], in assay [2], in assay [3] and in assay [4] was “inactive” throughout.

`CCC(O)CO` (centres undefined): the Potency entry in assay [1], in assay [2], in assay [3] and in assay [4] was “inactive” each time.

Regarding `CC(C)(C)c1cc(CCC(=O)OCCSCCOC(=O)CCc2cc(C(C)(C)C)c(O)c(C(C)(C)C)c2)cc(C(C)(C)C)c1O`, the Potency entry in assay [1], in assay [2], in assay [3] and in assay [4] was “inactive” in each case.

As for `O=C(Nc1ccc([N+](=O)[O-])cc1)Nc1ccc([N+](=O)[O-])cc1` (tested in a mixture with another compound), the Potency entry in assay [1], in assay [2], in assay [3] and in assay [4] was “inactive” throughout.

For `COc1ccccc1OCC(O)CN1CCN(CC(=O)Nc2c(C)cccc2C)CC1` (centres undefined), the Potency result in assay [1], in assay [2], in assay [3] and in assay [4] was “inactive” in each case.

Consider `Cc1nnc(SCC2=C(C(=O)O)N3C(=O)[C@@H](NC(=O)Cn4cnnn4)[C@H]3SC2)s1`, for which the Potency result in assay [1], in assay [2], in assay [3] and in assay [4] was “inactive” each time.

As for `CC(C)COC(=O)c1ccc(O)cc1`, the Potency entry in assay [1], in assay [2], in assay [3] and in assay [4] was “inactive” in each case.

With `C/C=C(/C(=C/C)c1ccc(OC(C)=O)cc1)c1ccc(OC(C)=O)cc1`, the Potency entry in assay [1], in assay [2], in assay [3] and in assay [4] was “inactive” each time.

Turning to `Cc1cc(C)cc([N+](=O)[O-])c1`, the Potency result in assay [1], in assay [2], in assay [3] and in assay [4] was “inactive” throughout.

For `OC/C=C/CO`, the Potency in assay [1] is 35.5 µM (active). For the same compound, the Potency entry in assay [2], in assay [3] and in assay [4] was “inactive” in each case.

Turning to `O=c1[nH][nH]c(=O)c2cc([N+](=O)[O-])ccc12`, the Potency entry in assay [1], in assay [2], in assay [3] and in assay [4] was “inactive” each time.

Turning to `FC1(F)C(F)(F)C(F)(F)C2(F)C(F)(F)C(F)(F)C(F)(F)C(F)(F)C2(F)C1(F)F` (centres undefined), the Potency entry in assay [1], in assay [2], in assay [3] and in assay [4] was “inactive” each time.
